Reference: PubChem BioAssay (Tox21)
Values joined by “and” are separate entries in the source; they are usually repeats but may differ in a detail not shown here. Equal entries are not always repeated. Results filed as inconclusive are left out. A call without a number means that no potency is given here. Active and inactive are the calls of the source. The call rests on the fitted dose curve; in most records, active means well fitted activation curve with a large enough effect in the repeat runs; inconclusive means weak or mixed curves; inactive means no such curve, though single readings can be large or run the other way.

target: Nuclear receptor subfamily 1 group I member 2 (Homo sapiens) (UniProt O75469); assay: Human pregnane X receptor (PXR) small molecule agonists, qHTS assay (AID 1346982); conditions: PXR-Luc HepG2, CYP3A4 luciferase reporter, 24 h; series mostly up to 92.4 µM; further: nearly all actives have a fitted effect of over 35% in size
Excerpt: National Center for Advancing Translational Sciences [NCATS]
NIH Chemical Genomics Center [NCGC]
U.S. Environmental Protection Agency [EPA]
National Institutes of Environmental Health Sciences [NIEHS]
National Toxicology Program [NTP]
The human pregnane X receptor (hPXR) regulates the expression of several drug metabolizing enzymes and induction of these proteins is a major mechanism for developing drug resistance in cancer. One such key enzyme catalyzing the drug metabolism is cytochrome P450 3A4 (CYP3A4). Changes in CYP3A4 expression affect drug metabolism, thereby reducing the therapeutic efficacy and altering toxicological response to a drug and which finally causes adverse drug interaction. To screen Tox21 libraries for compounds that activate hPXR-mediated CYP3A4 gene expression, PXR-Luc HepG2 cells were used.
PXR-Luc HepG2 cells were dispensed at 2,000 per well in 5uL of assay medium containing 5% charcoal-stripped FBS into white solid bottom 1536-well plates (Corning Life Sciences, Corning, NY) using a Multidrop Combi (Thermo Scientific, Waltham, MA) dispenser. The assay plates were incubated at 37 C and 5% CO2 for 5hr, and then 23nL of compounds dissolved in DMSO and positive control were transferred using a Pintool station (Wako, San Diego, CA). The assay plates were incubated at 37C and 5% CO2 for 24hr. For luciferase read, 4uL of ONE-Glo reagent (Promega Corporation, Madison, WI) was added to each well of the assay plates using Flying Reagent Dispenser (FRD, Aurora Discovery, San Diego, CA) and incubated the assay plates at room temperature for 30min. The luminescence signal was quantified using a ViewLux plate reader (Perkin Elmer, Shelton, CT).
Potency means the concentration at half of the fitted maximal effect.

Nuclear receptor subfamily 1 group I member 2 (Homo sapiens), sequence (O75469 whole entry, looked up): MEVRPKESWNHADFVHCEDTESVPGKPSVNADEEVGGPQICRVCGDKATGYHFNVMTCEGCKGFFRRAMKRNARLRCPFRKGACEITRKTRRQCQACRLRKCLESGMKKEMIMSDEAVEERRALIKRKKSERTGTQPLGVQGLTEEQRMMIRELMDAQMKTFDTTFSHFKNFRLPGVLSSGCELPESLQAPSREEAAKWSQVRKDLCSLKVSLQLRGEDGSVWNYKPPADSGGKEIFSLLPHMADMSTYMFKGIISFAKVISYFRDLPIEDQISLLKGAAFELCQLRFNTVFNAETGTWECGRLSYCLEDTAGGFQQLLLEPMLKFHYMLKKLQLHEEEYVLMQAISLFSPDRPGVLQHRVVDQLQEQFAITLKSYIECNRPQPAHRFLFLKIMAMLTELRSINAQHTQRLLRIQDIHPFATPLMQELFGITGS

Row | SMILES | Potency
1 | Cc1ccc(N)c(C)c1 | inactive
2 | O=CC=O | inactive
3 | C[N+]1(CCF)[C@@H]2CC[C@H]1CC(OC(=O)C(O)(c1ccccc1)c1ccccc1)C2 (stereo not given in full) | inactive
4 | CCCCC(CC)COC(=O)c1c(Br)c(Br)c(Br)c(Br)c1C(=O)OCC(CC)CCCC (stereo not given) | 16.8 µM (active)
5 | NC(=S)c1c(Cl)cccc1Cl | inactive
6 | O=C(O)C(Cl)(Cl)Br | inactive
7 | ClCc1ccccc1Cl | inactive
8 | O=C(Cc1ccccc1)OCCc1ccccc1 | inactive
9 | COc1ccc(C(O)(c2cncnc2)C2CC2)cc1 (stereo not given) | inactive
10 | Nc1cccc2ccccc12 | 48.9 µM (active) and 61.1 µM (active)
11 | COP(=O)(OC)OC(Br)C(Cl)(Cl)Br (stereo not given) | 61.2 µM (active)
12 | CN(C1CCCCC1)C1CCCCC1 | inactive
13 | CCc1ccccc1N | inactive
14 | CCC(C)Cl (stereo not given) | inactive
15 | CCOP(=S)(OCC)SCSc1cc(Cl)ccc1Cl | inactive
16 | CC(O)CN1CCN(CC(=O)[O-])CCN(CC(=O)[O-])CCN(CC(=O)[O-])CC1.[Gd+3] (stereo not given) | inactive
17 | CNC(=O)Oc1cccc(N=CN(C)C)c1 | inactive
18 | Cc1ccccc1 | inactive
19 | C1CCNCC1 | inactive
20 | C=CC(=O)OCC | inactive

Row | SMILES | Potency
21 | CN1CC[C@]23c4c5ccc(O)c4O[C@H]2[C@@H](O)CC[C@H]3[C@H]1C5 | inactive
22 | O=C(O)C(F)(F)C(F)(F)C(F)(F)C(F)(F)C(F)(F)F | inactive
23 | CN1CC[C@]23c4c5ccc(O)c4O[C@H]2[C@@H](O)C=C[C@H]3[C@H]1C5 | inactive
24 | C=CCc1ccccc1O | inactive
25 | COC(=O)Cc1ccccc1 | inactive
26 | CC1(C)CC(=O)CC(C)(C)N1[O] | inactive
27 | O=C(CCl)CCl | 56.5 µM (active) and 61.1 µM (active)
28 | CCCSP(=S)(OCC)Oc1ccc(SC)cc1 (stereo not given) | 17.2 µM (active)
29 | CCCN(CCC)c1c([N+](=O)[O-])cc(C(C)C)cc1[N+](=O)[O-] | 23.8 µM (active)
30 | O=S(=O)(c1ccccc1)c1ccccc1 | inactive
31 | O=S(=O)(Cl)Cl | inactive
32 | CCCC(C)(COC(N)=O)COC(=O)NC(C)C (stereo not given) | inactive
33 | O=C(N[C@H]1CN2CCC1CC2)c1ccc2c(c1)OCCO2 | inactive
34 | CCCCCBr | inactive
35 | FC(Cl)(Cl)C(F)(Cl)Cl | inactive
36 | CN(C)c1ccc(N=O)cc1 | 21.8 µM (active) and 9.69 µM (active)
37 | CC(CC(C(N)=O)(c1ccccc1)c1ccccc1)N(C)C (stereo not given) | inactive
38 | O=[N+]([O-])c1cc(Cl)c(Cl)cc1Cl | inactive
39 | CCCCC#N | inactive
40 | CCOC(C(=O)OCCN(C)C)(c1ccccc1)c1ccccc1 | 13.3 µM (active)
